# Results: PubChem BioAssay
# Assay: small molecules captured by biotinylated probe aFST – biochemical, small-molecule microarray, fluorescence 635/667, stem cell growth factor project, primary screen (AID 1086);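 further: score merges 667 nm fluorescence with signal-to-noise of each printed compound spot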
# Conditions: higher = more signal
row,SMILES,composite z-score
1,COCCOC(=O)N1C(=O)[C@@]2(c3cc(C#CCNC(N)=O)ccc31)[C@H](c1ccc(OCCO)cc1)N1[C@H](c3ccccc3)[C@H](c3ccccc3)OC(=O)[C@H]1[C@@H]2C(=O)N1CCc2cc(OC)c(OC)cc2C1,0.883
2,COCCOC(=O)N1C(=O)[C@@]2(c3cc(C#CC4(O)CCCCCC4)ccc31)[C@H](C(=O)N1CCCCCCC1)[C@H]1C(=O)O[C@H](c3ccccc3)[C@H](c3ccccc3)N1[C@@H]2c1ccccc1OCCO,2.2
3,C=C(COC)/C(=C/C[C@H](OC(=O)c1ccncc1)c1cccc(OCCO)c1)c1cc(C(=O)OC)ccc1OC,-0.0832
4,COc1c(C)cc(-c2cc3c(c(-c4ccc(Oc5ccccc5)cc4)n2)[Si](C(C)C)(C(C)C)OC3)cc1C,0.0723
5,CCOC(=O)C1=CCC(c2ccc(C#N)cc2)N(S(=O)(=O)c2ccc(C)cc2)C1 (stereo unspecified),1.27
6,CCOC(=O)C1=C[C@@H](C(C)C)N(S(=O)(=O)c2ccc(C)cc2)[C@H]1c1ccc(C(C)C)cc1,0.937
7,CCOC(=O)C1=CCC(C(C)(C)C)N(S(=O)(=O)c2ccc(C)cc2)C1 (stereo unspecified),0.533
8,CCCCC=C[C@@H](NC(=O)c1ccco1)c1ccccc1,0.199
9,CC(C)(C)N1CC=CC23O[C@@H]4C=CCOC(=O)[C@@H]4[C@H]2C(=O)N(CCCCCO)[C@@H]3C1=O (stereo partly specified),0.411
10,O=C1C=CC(=O)[C@@H]2CC(COc3ccccc3)=C3[C@@H](CCc4ccccc4)OB(O)C[C@@H]3[C@H]12,-0.467
11,Cc1ccccc1C(O)C1C=CC2C(=O)N(C)C(=O)C2N1N1CCCCC1 (stereo unspecified),0.927
